# From ChEMBL document CHEMBL4513216, “Probing the Open Global Health Chemical Diversity Library for Multistage-Active Starting Points for Next-Generation Antimalarials” (ACS Infect Dis, 2020)
# Screen size: about 69,000 compounds; about 8,600 (12%) showed an effect of 50% or more. Many of the other results were omitted from the sample, so strong results are more common in it than they were.
# System: Plasmodium berghei
# Assay: Screen against P. berghei liver stage (PbLuc), transformed with Luciferase, at 10uM
# Format: functional, HepG2
# Settings: tested at 10 uM
row,SMILES,INHIBITION
1,O=C1CC(N(C(=O)CCc2c[nH]c3ccccc23)C2CC2)C(=O)N1 (stereo not drawn),41.8%
2,CC(C)CCN1Cc2c(C(=O)O)ncn2-c2ccccc2S1(=O)=O,31.8%
3,COc1ccc(CCC(=O)N2CCNCC2C(=O)N2CCCC2)cc1 (stereo not drawn),32.1%
4,CNC(=O)[C@@H]1CCO[C@@H]2CCN(Cc3ccsc3)C[C@H]21,31.1%
5,N#Cc1cccc(OCc2ccoc2C(=O)N2CCCCC2)c1,-105%
6,CC(C)n1c(C2CCCN(Cc3ccnn3C)C2)nc2ccccc21 (stereo not drawn),23.9%
7,O=C(CCc1cccnc1)N1CCC(c2cnccn2)CC1,15.9%
8,CCn1cc(CN2CCCN(C(=O)CCn3cc(C)cn3)CC2)cn1,52.5%
9,Cc1noc([C@@H]2CC[C@@H]3[C@@H](CCN3S(=O)(=O)c3cccnc3)O2)n1,-2.53%
10,COc1ccccc1C1(CNc2ncc(S(N)(=O)=O)s2)CC1,-10.9%
11,Cc1cc(C(=O)N2CCc3nc4sc(C)cc4c(=O)n3CC2)on1,53.2%
12,COCCN(Cc1cnn(C)c1)C(=O)C1CCC(=O)N(C2CCCC2)C1 (stereo not drawn),20.3%
13,O=C(COCC(F)(F)F)N1CCCC(n2cccn2)C1 (stereo not drawn),39.5%
14,Cc1cnc(C(NC(=O)NCC2(CO)CC2)C2CC2)s1 (stereo not drawn),22.8%
15,CC(C)OCc1ncn2c1CN(CCO)CCC2,0.804%
16,CN1CCN(C(=O)c2cc(-c3cccs3)cs2)CC1,-11.4%
17,CC(C)c1cc(C(=O)N2CCN(Cc3ccsc3)CC2)n[nH]1,36.3%
18,c1cc(-c2cn[nH]c2)ccc1CN1CCCCC1,10.6%
19,CNC(=O)[C@@H]1COC[C@H]2CN(C(=O)c3cccc(OC)c3)C[C@H]21,33.4%
20,CC(CNCc1ccncc1)Oc1ccccn1 (stereo not drawn),-52.1%
21,CC(C)C(C)(C#N)NC(=O)CN1CCCN(Cc2ccccc2F)CC1 (stereo not drawn),82.4%
22,COCCN1CCN(CC(O)c2cc(OC)ccc2OC)CC1 (stereo not drawn),-94.3%
23,c1cnc(C2CCCN(Cc3ccsc3)C2)cn1 (stereo not drawn),25.4%

row,SMILES,INHIBITION
1,O=C1NC(c2ccccc2)=N[C@@]12CC[C@@H]1CN(CC3CC3)C[C@@H]12,44.2%
2,Cn1cc(C2CCCN2C(=O)c2ccc(OCC3CC3)nc2)cn1 (stereo not drawn),-27%
3,O=C(c1ccc[nH]1)N1C[C@H]2CN(Cc3cccc(F)c3)C(=O)[C@H]2C1,8.53%
4,Cc1cncc(C(=O)N2CCO[C@H]3[C@H](Oc4ccccn4)CC[C@@H]32)c1,72.9%
5,CCCNC(=O)c1cccc(CNCc2csc(C(C)(C)C)n2)c1,77.4%
6,CS(=O)(=O)N1CCO[C@@H]2CN(C(=O)Cc3cccs3)CC[C@@H]2C1,16.8%
7,O=C(c1cnc(-c2ccccn2)s1)N1CCCC1Cn1cccn1 (stereo not drawn),-9.19%
8,Cc1ccc(N2CC[C@@H]3[C@@H]2CCN3C(=O)Cc2cccs2)nn1,31.2%
9,O=S(=O)(c1ccccc1)N1C2CCC(O)(CC2)C1CN1CCOCC1 (stereo not drawn),23.7%
10,CC(C)CC(=O)Nc1ccc2c(c1)ncn2CC(=O)NCCN(C)C,32.4%
11,Cn1cc(NS(=O)(=O)c2ccc3c(c2)CCCC3)ccc1=O,81.1%
12,Cc1nn(C)c2c(N(C)Cc3ccco3)nc(C3CC3)nc12,19.7%
13,N#Cc1ncn(CC(=O)N2CCCC2c2cccs2)n1 (stereo not drawn),23.3%
14,NS(=O)(=O)c1cccnc1Nc1cccc(Cl)c1Cl,27.4%
15,Fc1ccc(CN2CCO[C@H]3[C@H](OCCN4CCCC4)CC[C@@H]32)cc1,15.1%
16,CN(CC1CCOC1)S(=O)(=O)c1cccc(C(=O)N2CCCCCC2)c1 (stereo not drawn),-7.57%
17,COCCC1(C(=O)O)CCCN(C(=O)c2cnc3c(c2)CCCC3)C1 (stereo not drawn),47.1%
18,CN(C)S(=O)(=O)N1C[C@H]2CC[C@@H](C1)N(Cc1ccc3nsnc3c1)C2,45.1%
19,O=C1[C@@H]2CC[C@@H](CN(Cc3nnc(C4CC4)o3)C2)N1Cc1cscn1,-28.4%
20,Cn1cc(C2CC(=O)NC23CCN(Cc2cccc(F)c2)CC3)cn1 (stereo not drawn),-1.36%
21,CN(C)CCC1CN(C(=O)c2cccc3c2OCC3)CCO1 (stereo not drawn),-15.1%
22,O=C(C1CCCC1)N1CCO[C@H]2[C@H](OCC3CCOCC3)CC[C@@H]21,-26.5%
23,Cc1cc(C(=O)N2CCC(Nc3cccnc3)CC2)c(C)s1,-19.5%

row,SMILES,INHIBITION
1,Cn1c(CCC(=O)N2CCCC3(CNC(=O)O3)C2)nc2cccnc21 (stereo not drawn),22.5%
2,CCOCc1ccccc1NC(=O)NCC(C)(O)c1cc(C)oc1C (stereo not drawn),85.5%
3,Cc1ccc(N2CCCC3(COCCN(c4cnccn4)C3)C2)nn1 (stereo not drawn),-22.1%
4,O=C(c1ccncn1)N1CCC[C@]2(C[C@H](OCC3CC3)CO2)C1,50.9%
5,COCC(=O)N1CCCC(c2cc(C(F)F)n3ncnc3n2)C1 (stereo not drawn),59.3%
6,COC1CCCOC12CCN(C(=O)c1ccc3[nH]nnc3c1)CC2 (stereo not drawn),-29.9%
7,O=C(NC1CC1)C1(Cc2cc(-c3ccc(F)cc3F)no2)CCOCC1,31.6%
8,Cc1n[nH]c(C(=O)NCc2ccnc(OCC(F)(F)F)c2)c1Br,81.5%
9,c1cnc(N2CCC(NCc3cnc(C4CCC4)s3)CC2)nc1,-22%
10,COC[C@]12COC[C@H]1CN(S(=O)(=O)c1cccnc1)C2,33%
11,Cc1nc(CO[C@H]2CN(C(=O)c3cccnc3)[C@@H]3COC[C@H]23)cs1,51.2%
12,Cc1ccc(NC(=O)CN2CCOCC2)c(F)c1,28%
13,CN1CCCc2cc(CNC(=O)c3cc[n+]([O-])cc3)ccc21,53.9%
14,COCC(=O)N1Cc2c(-c3cccc(C)c3)nc(N)nc2C1C (stereo not drawn),-24.1%
15,CCCc1n[nH]c(C2CN(CCC(F)(F)F)CCO2)n1 (stereo not drawn),29.7%
16,COCCN1CCCC2(CCN(c3nc(C)nc4ccsc34)C2)C1=O (stereo not drawn),41.8%
17,Cc1cc(C)nc(N2CCC(c3cncc(-n4ccnc4)n3)CC2)n1,66.4%
18,NC(=O)C1CCN(C(=O)NCc2cccnc2OC2CCCC2)C1 (stereo not drawn),11.2%
19,O=C(NCc1csc(Br)c1)N1CCC(O)CC1,-0.822%
20,Cc1nc(C)c(C(=O)NCCNc2ncccc2C(F)(F)F)s1,-36.3%
21,O=C(NCCO)c1sc2ncccc2c1C1CN(C2CCCC2)CCO1 (stereo not drawn),-10.4%
22,CCc1nc(CN2CCN(C(=O)c3cncnc3CC)CC2)cs1,-86.365%
